Potency data for eleven compounds are collected here from PubChem BioAssay (NCATS).

Records with an inconclusive call do not appear. A call without a number means that no potency is given here. Active and inactive are the calls of the source. Calls come from the whole dose curve; as a rule, active = well fitted inhibition curve with a large enough effect; inconclusive = small, poorly fitted or top-dose-only effect; inactive = flat fitted curve, though single readings scatter.

The subject of the test is astro (control astrocytes). The test is described as follows: Drug repurposing screens with cells derived from glioblastoma tumor samples (AID 1345199). Note: nearly all actives have a fitted effect of over 40% in size. The following applies: viability, ATP luminescence, 48 h; series mostly up to 45.9 µM. An outline of the steps: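 Primary testing used CD133+ neurospheres from four GBM patients, seven concentrations, 48 h exposure and ATP-based viability; confirmation added three slower-growing patient lines.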
With `C[C@H](O)CN(C)C`, the Potency result was “inactive”.

Consider `CCCCCCCCCCCCCCCCCCOCC(COP(=O)([O-])OCC[N+](C)(C)C)OC` (stereo unspecified), for which the Potency entry is “inactive”.

For `COc1ccc(/C=C/C(=O)O)cc1`, the Potency result was “inactive”.

Take `CC1=C[C@H](O)CC(C)(C)[C@H]1/C=C/C(C)=C/C=C/C(C)=C/C=C/C=C(C)/C=C/C=C(C)/C=C/C1=C(C)C[C@@H](O)CC1(C)C`: the Potency result was “inactive”.

Regarding `O=C1CC[C@@H](C(=O)N[C@H]2C[C@@H]2c2ccccc2)N1`, the Potency entry is “inactive”.

Regarding `CN[C@@H]1[C@@H](O)[C@@H](O[C@@H]2[C@@H](O)[C@H](OC3OC(CN)=CCC3N)[C@@H](N)C[C@H]2N)OC[C@]1(C)O` (stereo partly specified), the Potency entry was “inactive”.

With `CCOC(=O)c1c[nH]c2cc(OCC(C)C)c(OCC(C)C)cc2c1=O`, the Potency result was “inactive”.

Take `CO/N=C(\C(=O)N[C@@H]1C(=O)N2C(C(=O)[O-])=C(C[n+]3cccc4c3CCC4)CS[C@H]12)c1csc(N)n1`: the Potency result was “inactive”.

In the case of `CC12CCC(C1)C(C)(C)C2=O` (stereo unspecified), the Potency entry was “inactive”.

On to `C[C@@H](O)[C@H]1C(=O)N2C(C(=O)[O-])=C(SC3Cn4cnc[n+]4C3)[C@H](C)[C@H]12` (stereo partly specified), for which the Potency result was “inactive”.

As to `CCSc1ccc2c(c1)N(CCCN1CCN(C)CC1)c1ccccc1S2`, the Potency entry was “inactive”.
